RXFP1 antagonist: qHTS Assay for Antagonists of the Relaxin Receptor RXFP1 | hit rate 0.59% among 350,000 | activity change, negative = inhibition, % at 57.5 µM | AID 1259400, 2018 | HEK293-RXFP1, relaxin-stimulated cAMP HTRF, 30 min; hits give low values | Relaxin receptor 1 (Homo sapiens), Q9HBX9;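 active means activity change of -60% or lower, but not beyond a set lower limit; inconclusive means change between -60% and -40%, or beyond the set limit; inactive means change above -40%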; further: on the % scale 0 is the no-effect control and ±100 the full control effect
RXFP1 ag: qHTS Assay for Agonists of the Relaxin Receptor RXFP1. HEK293T-RXFP1 cAMP TR-FRET, 30 min; response scale: percent of porcine relaxin response, buffer zero. Potency, µM (series often up to 57.5 µM), for inactives: top-dose activation, hits mostly activators. Relaxin receptor 1 (Homo sapiens), Q9HBX9. hit rate 0.3% among 370,000; further: potency means the concentration at half of the fitted maximal effect; on the % scale 0 is the no-effect control and ±100 the full control effect; nearly all actives have a fitted effect of over 60% in size
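cAMP rise read by TR-FRET after 30 min, 37C compound exposure (up to 58 uM) in RXFP1-transfected HEK293 cells with Ro 20174 present. EC50 from Hill-equation fits, with 29 nM porcine relaxin as 100% and buffer as basal.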
Luc counter: Counterscreen for Luciferase (Kinase-Glo TM) Inhibition. Kinase-Glo luciferase, ATP luminescence, 8 min. Potency, µM (titrated, usually from 38.3 µM), without a hit: at the top dose activity change, negative = inhibition, most hits filed as inhibitors. hit rate 0.28% among 200,000; further: potency means the concentration at half of the fitted maximal effect; on the % scale 0 is the no-effect control and ±100 the full control effect; nearly all actives have a fitted effect of over 60% in size
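Light output from Kinase-Glo luciferase with luciferin and 10 uM ATP in 50 mM imidazole pH 7.2, KCl, MgCl2, Tween 20, BSA; compound pin-delivered, 8-min ambient incubation, then luminescence read.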
miR-21 reporter: qHTS Assay for Modulators of miRNAs and/orActivators of miR-21; HeLa miR-21 FLuc reporter, luciferase, 48 h; Potency, µM (titrated, usually from 38.3 µM), without a hit: at the highest dose activity change, positive = activation, usual class: activators; 340,000 tested, under 10 active; AID 2288, 2010;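 further: % of control where 0% means no effect; miR-21 action dims this reporter so a rising signal means less miR-21 action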
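Luminescence from a firefly luciferase reporter carrying a miR-21 binding site downstream, stably expressed under a CMV promoter in HeLa cells that make miR-21 endogenously, reports miRNA modulation after 48 h compound exposure up to approximately 40uM final.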
gsp ag: qHTS for Agonist of gsp, the Etiologic Mutation Responsible for Fibrous Dysplasia/McCune-Albright Syndrome: qHTS; gsp mutant cells, cAMP HTRF, 30 min; Potency, µM (series often up to 76.9 µM), for the others: at the highest dose activation (cAMP increase), actives largely listed as activators; hit rate 0.13% among 340,000; AID 624287, 2012; active means well fitted activation curve with a large enough effect; inconclusive means small, poorly fitted or top-dose-only effect, or another doubt; inactive means no such curve, though single readings can be large or run the other way; cell line not stated here;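 further: phosphodiesterase inhibitor Ro 20-1724 added with compounds to block cAMP breakdown; potency means the concentration at half of the fitted maximal effect; nearly all actives have a fitted effect of over 60% in size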
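Cells in DMEM/10% FBS with G418 were pretreated with compounds in DMSO plus […] (300 uM stock) for 30 min at 37C. cAMP was measured by HTRF (cAMP-d2 plus anti-cAMP antibody-K) after 30 min at room temperature.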
gsp antag: qHTS for Antagonists of gsp, the Etiologic Mutation Responsible for Fibrous Dysplasia/McCune-Albright Syndrome: qHTS; gsp-mutant cells, cAMP HTRF, 30 min; Potency, µM (top dose mostly 76.9 µM), for inactives: top-dose activity change, negative = inhibition, actives largely listed as inhibitors; hit rate 0.4% among 340,000; calls by dose curve; cell line not stated here;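 further: intracellular cAMP measured with PDE inhibitor Ro 20-1724 present during compound exposure; potency means the concentration at half of the fitted maximal effect; on the % scale 0 is the no-effect control and ±100 the full control effect; nearly all actives have a fitted effect of over 65% in size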
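Measurement of cellular cAMP by homogeneous time-resolved fluorescence following a 30 min compound exposure at 37C. The PDE inhibitor […] was present throughout; the assay buffer was DPBS with 0.05% BSA and 0.005% Tween 20.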
The depositor's hits bear a star; ? = inconclusive; · = not tested or not shown; [ ] = another dose, or the depositor's remark. Shown are actives, neighbours in structure and some others; about 1% of the full set was active somewhere. Unless noted, the call rests on the fitted dose curve; in most records, active means well fitted curve in the direction sought with a large enough effect; inconclusive means small, poorly fitted or top-dose-only effect, or another doubt; inactive means no such curve, though single readings can be large; an effect the other way counts as inactive or inconclusive.

SMILES	RXFP1 antagonist	RXFP1 ag	Luc counter	miR-21 reporter	gsp ag	gsp antag
COC(=O)c1nn(-c2ccc3c(c2)CCN3C(C)=O)cc1O	1.8	10.0%	11.2µM*	?	?	5.0%
Cc1nc(NCc2ccccc2)c2nc(-c3ccccc3)n(CC(C)(C)CN(C)C)c2n1	·	·	-4.3%	·	·	·
O=C1CSC(=S)N1N=Cc1ccc(OCc2ccccc2)cc1	-5.8	·	·	·	?	·
Cn1c(=O)c2sccc2n2c(CCCC(=O)N3CCCCC3)nnc12	4.3	17.8µM*	·	0.8%	?	-4.5%
CCCC(=O)NC(c1ccc(C(C)C)cc1)c1ccc2cccnc2c1O (stereo not drawn)	?	0.4%	·	18.8%	29.7%	-3.4%
Cc1ccc(C(=O)Nc2sc(C(=O)N(C)C)c(C)c2C#N)cc1	-7.3	2.7%	-1.8%	-8.2%	-1.0%[15.4 µM]	9.5%
O=C(Nc1ccc(Cl)cc1)c1cncs1	3.0	-0.3%	·	-4.8%	6.5%[15.4 µM]	50.1µM*
N#CC(C#N)=C1C=C2C=C(N3CCCCC3)CCC2CC1 (stereo not drawn)	-10.7	1.3%	-1.1%	9.6%	37.1%	39.8µM*
Cc1nc2cccnc2n1-c1cccc(C(=O)N2CCN(c3ccc(Cl)cc3)CC2)c1	?	13.5%	·	?	·	·
COc1ccc(N2CCN(C(=O)c3cc4c(C)nc5ccccc5c4o3)CC2)cc1	-76.3*	-0.3%	·	9.5%	?	?
O=C(Nc1ccc(Cl)cc1)Nc1ccc(Cl)c(C(F)(F)F)c1	-92.5*	·	·	·	·	·
COc1ccc(-c2csc(N(CCCN(C)C)C(=O)c3ccccc3C)n2)cc1	-61.7*	-0.5%	·	?	10.2%	32.5%
N#Cc1c(NC(=S)NC(=O)Cc2cccs2)sc2c1CCCCC2	2.0	3.2%	0.3%	-30.6%	32.1%	31.6µM*
COc1cc(C=C2CCC/C(=C\c3ccc(O)c(OC)c3)C2=O)ccc1O	-95.2*	·	·	·	·	·
COc1ccc(-c2cc(C(=O)N(C)Cc3cccc(OC)c3OC)c3ccccc3n2)cc1OC	-3.1	10.4%	·	3.4%	-4.8%[15.4 µM]	10.3%
CC(=O)Nc1cc(C(=O)N2CCCC2)ccc1Sc1ccc(C)cc1	-15.1	3.6%	-3.0%	23.3%	17.0%	20µM*
Cc1cccc(NC(=O)c2onc3c2CCCC3)c1C	8.3	0.2%	-12.1%	-47.0%	-29.8%	-3.8%
C[C@@H]1CCN(C(=O)[C@H](CCCN=C(N)N)NS(=O)(=O)c2cccc3c2NC[C@H](C)C3)[C@@H](C(=O)O)C1	10.6	·	·	·	·	·
COc1ccc(C(=O)Nc2ccccc2C(=O)N/N=C/c2cccc3ccccc23)cc1	-24.3	2.5%	5.01µM*	-31.0%	-0.7%	-14.5%
N#Cc1ccccc1Cn1cc(/C=C/[N+](=O)[O-])c2ccccc21	-65.0*	0.7%	4.2%	?	6.8%[15.4 µM]	-10.0%
C/C(=N\O)c1ccc(OCC(=O)N2CCCCC2)cc1	-15.5	·	·	·	·	·
CCCC(CCC)(C(=O)OCC)C(=O)OCC	-12.2	·	·	·	·	·
CCOc1ccc(OCC)c(NC(=O)CN(C)S(=O)(=O)c2ccc3[nH]c(=O)oc3c2)c1	-25.4	-2.8%	·	-1.3%	·	·
CN(C)c1ccc(/C=C/c2ccc3ccccc3n2)cc1	9.2	?	·	?	?	1.4%
COc1cc(C(=O)Nc2cccc(-c3nnc(-c4ccco4)o3)c2)ccc1OC(C)=O	-65.0*	4.5%	-1.2%	2.6%	-9.3%[15.4 µM]	-23.5%
CCc1ccc(NC(=O)c2ccc(-n3cncn3)c([N+](=O)[O-])c2)cc1	-20.6	1.6%	·	·	8.9%	50.1µM*

Screening results from PubChem BioAssay.
